Shown are actives, neighbours in structure and some others; about 7.2% of the full set was active somewhere.
Sm TGR block – blocks Schistosoma mansoni thioredoxin glutathione reductase; purified TGR, DTNB reduction, TNB absorbance 405 nm; 360,000 tested, 3% active; Q962Y6; Potency, µM (highest dose often 114 µM), inactives show at the top dose activity change, negative = inhibition, actives largely listed as inhibitors; AID 485364; further: nearly all actives have a fitted effect of over 60% in size
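First, TGR (20 nM dispensed) and NADPH were mixed with compound. Second, a 15 min room-temperature incubation followed. Third, further NADPH and then DTNB were added to start the reaction. Finally, TNB absorbance was monitored kinetically.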
LASV entry inh – blocks Lassa virus binding to or entry into cells; Lassa virus pseudotype entry inhibition, cell reporter; Potency, µM (doses to about 37.9 µM), inactives show top-dose activity change, negative = inhibition, actives largely listed as inhibitors; 300,000 tested, 1.2% active; calls by dose curve; tested in HEK293 cells; further: nearly all actives have a fitted effect of over 50% in size
FMDV antiviral – antivirals against foot and mouth disease virus. FMDV antiviral cell-based qHTS. Potency, µM (top dose mostly 57.9 µM), without a hit: top-dose activity change, negative = inhibition, usual class: inhibitors. 410,000 tested, 1.2% active. AID 1159524; calls by dose curve; tested in HEK293T cells; further: read-out not given here; nearly all actives have a fitted effect of over 45% in size
RE007 growth inh – less growth of the S. pombe RE007 Vpr strain; S. pombe RE007 Vpr strain, BacTiter-Glo ATP luminescence, 24 h; 360,000 tested, 0.21% active; Potency, µM (doses to about 92.2 µM), without a hit: at the top dose activity change, negative = less growth, most hits filed as inhibitors; active means well fitted falling curve with a large enough effect; inconclusive means small, poorly fitted or top-dose-only effect; inactive means no such curve, though single readings can be large or run the other way; further: nearly all actives have a fitted effect of over 50% in size
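Fission yeast RE007 carrying one integrated HIV-1 vpr copy, seeded at OD 0.01 in PMG+AL medium with 23 nL pinned compound. Grown 24 h at 30 degrees; viability read by BacTiter-Glo luminescence after 5 min.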
HCV inhibitor – blocks hepatitis C virus; Huh7.5.1 HCVcc-Cre infection, luciferase reporter, 44 h; Potency, µM (highest dose often 41.8 µM), for inactives: top-dose activity change, negative = inhibition, usual class: inhibitors; 340,000 tested, 3.4% active
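HCVcc-Cre virus at an moi near 0.5 was added right after compound to cells cultured 4 h from seeding (1,000 cells/well). Luciferase activity was determined 44 h later, 15 min after substrate addition at RT.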
MARV entry inh – Marburg virus entry inhibition; AID 540276; Marburg virus pseudotyped entry inhibition, cell reporter; Potency, µM (top dose mostly 37.8 µM), for the others: at the highest dose activity change, negative = inhibition, actives largely listed as inhibitors; 300,000 tested, 1.8% active; calls by dose curve; tested in HEK293 cells
Starred values were filed as active, the others as inactive; u = inconclusive; x = no result shown; [ ] = dose if it differs, or a comment. Unless noted, the call rests on the fitted dose curve; in most records, active means well fitted curve in the direction sought with a large enough effect; inconclusive means small, poorly fitted or top-dose-only effect, or another doubt; inactive means no such curve, though single readings can be large; an effect the other way counts as inactive or inconclusive. On the % scale 0 is the no-effect control and ±100 the full control effect; potency means the concentration at half of the fitted maximal effect.

SMILES	Sm TGR block	LASV entry inh	FMDV antiviral	RE007 growth inh	HCV inhibitor	MARV entry inh
Cc1cc(C)nc(-n2nc(C)cc2NC(=O)CN2CCCC(C)C2)n1 (configuration not stated)	25.1µM*	-0.3%	x	-11.2%	3.0%	-18.7%
Cc1ccc(C(=O)Nc2ncc3c(Cl)cccc3n2)cc1	13.3%	u	10µM*	u	-25.0%	u
O=C(Cn1c(=O)n(Cc2ccc(C(=O)NCc3ccc4c(c3)OCO4)cc2)c(=O)c2ccccc21)Nc1cccc(Cl)c1	1.5%	-9.6%[46.1 µM]	-3.8%	x	x	-9.2%[46.1 µM]
Cc1ccc(S(=O)(=O)CCC(=O)c2ccc(O)cc2O)cc1	0.447µM*	1.0%	-24.4%	u	16.9%	-6.8%
O=C(Cn1ncc(Cl)c(Cl)c1=O)N1CCc2ccccc21	15.8µM*	u	u	-0.1%	u	u
CCc1c(C(C)S(=O)(=O)c2ccccc2)[nH]c(=O)n1CC (configuration not stated)	1µM*	2.7%	-6.8%	-5.3%	-7.4%	0.3%[46.1 µM]
CC(=O)c1c(C)oc2ccc(N(C(C)=O)S(=O)(=O)c3ccc(Cl)c([N+](=O)[O-])c3)cc12	2.24µM*	-28.7%	35.5µM*	21.0%	4.8%	-23.8%[46.1 µM]
CCN1C(=O)CC(N2CCC(C(=O)N3CCOCC3)CC2)C1=O (configuration not stated)	-6.4%	19.9%	-23.9%	u	10.2%	-18.6%
O=C(C1CCCO1)N1CCN(C(=S)Nc2ccc(Cl)c(Cl)c2)CC1 (configuration not stated)	1.7%	10µM*	54.5%	0.5%	2.9%	u
CCOc1ccc(C2c3[nH]c4ccccc4c3CCN2C(=O)CSc2ccccc2)cc1 (configuration not stated)	-3.8%	6.31µM*	-8.5%	x	x	x
CCC1CN(CCNC(=O)c2cn3cc(C)ccc3n2)Cc2cc(OC)ccc2O1 (configuration not stated)	x	x	1.9%	x	x	x
COc1ccc(NC(=O)CC2C(=O)N(c3ccc(F)cc3)C(=O)N2Cc2ccco2)cc1 (configuration not stated)	1.6%	-5.0%[46.1 µM]	15.7%	x	x	x
O=C(c1cc(-c2ccc(Cl)cc2Cl)on1)N1CCCCCC1	3.5%	u	u	0.2%	6.1%	u
CCOC(=O)C1(CCOc2ccccc2)CCN(Cc2cc(OC)c3c(c2)OCO3)CC1	1.3%	u	u	-6.6%	11.2µM*	2.82µM*
N=C1C(c2nc3ccccc3s2)=C(O)CN1C1CCCCC1	-7.4%[57.1 µM]	x	68.2%	-11.4%	10.4%	x
CC(=O)NCCNc1ncnc2ccc(-c3c(C)noc3C)cc12	x	x	11.1%	x	x	x
CCn1c(=O)c2cc(C(=O)N(C)CC(OC)OC)sc2c2ccccc21	4.6%	x	-11.3%	-7.0%	11.2µM*	x
CCOC(=O)N1CCN(S(=O)(=O)c2ccc(C(=O)N(CCN(C)C)c3nc4ccc(Cl)cc4s3)cc2)CC1	-0.6%	x	9.2%	10.0%	u	x
COC(=O)c1ccc(C(=O)Nc2ccc(F)cc2)cc1	-27.1%	x	7.7%	-10.1%	7.08µM*	x
COCCOC(=O)c1[nH]c2c(c1C)C(=O)CC(c1ccc(OC)c(OC)c1)C2 (configuration not stated)	5.4%	x	u	-4.1%	10µM*	x
COc1ccc(CNC(=O)COc2ccc(S(=O)(=O)N3CCCCC3)cc2Cl)cc1	8.3%	12.6µM*	-17.6%	2.1%	u	u
Oc1ccc(-c2cn3ccccc3n2)cc1	8.2%	x	9.6%	-15.3%	0.6%	x
Cc1ccc([C@H]2C[C@@H](n3cc(-c4ccc(F)cc4)nn3)[C@H](O)CN2C(=O)c2cccs2)cc1	x	-10.4%[46.1 µM]	3.4%	4.8%	x	x
O=C(NCc1ccccc1)c1nc(-c2ccc(Cl)cc2)n2c1CCCCC2	-8.9%	u	-16.3%	x	x	x
C[C@@](N)(Cc1ccc(O)c(O)c1)C(=O)O	x	x	-6.5%	x	x	u
SMILES	Sm TGR block	LASV entry inh	FMDV antiviral	RE007 growth inh	HCV inhibitor	MARV entry inh
CCN(Cc1ccccc1)S(=O)(=O)c1ccc(F)c(C(=O)Nc2cc(C(F)(F)F)ccc2Cl)c1	5.2%	-1.7%[46.1 µM]	-20.0%	x	x	x
N/C(=N\OC(=O)c1cc([N+](=O)[O-])ccc1Cl)c1ccccn1	u	u	-14.3%	28.0%	11.2µM*	u
CCc1c(C#N)c(SCCC(=O)Nc2cccc(OC)c2)nc2c1C(=O)CC(C)(C)C2	2.2%	-29.2%	-21.5%	1.3%	10µM*	-26.4%
Cc1ccc(-c2cc(C(=O)N3CCCC3)no2)cc1	1.5%	u	x	4.6%	-11.7%	u
CC(OC(=O)c1ccccc1NS(=O)(=O)c1cccc(C(F)(F)F)c1)C(=O)N(C)Cc1ccccc1 (configuration not stated)	-3.1%	u	-1.6%	8.0%	u	7.08µM*
O=[N+]([O-])c1ccc(S(=O)(=O)NNC(=S)NCCc2ccccc2)cc1	1.78µM*	x	-8.6%	-0.7%	19.1%	x
Cc1nc(Cl)sc1C(=O)Nc1ccc(F)cc1	x	-3.7%[46.1 µM]	6.9%	10.4%	22.7%	11.6%[46.1 µM]
S=C(NCc1ccc(Cl)cc1)Nc1ccc(Cl)cc1Cl	-15.6%	-25.9%	8.6%	-11.3%	0.8%	u
Cc1cc(Cl)c(S(=O)(=O)NC2CCCC2)cc1OCC(=O)NC1CCCCC1	-2.2%	u	-12.2%	-5.2%[3.69 µM]	7.08µM*	u
CC(=O)N1CCc2c(sc3c2c(=O)n(-c2ccc(C)cc2)c(=O)n3Cc2c(F)cccc2Cl)C1	1.2%	x	-22.2%	x	x	9.4%[46.1 µM]
O=S(=O)(c1ccc(SCCOc2cccc(Br)c2)nc1)N1CCCC1	-16.0%	-18.6%	-46.7%	-9.2%	10µM*	-20.6%
Cc1ccc(NC(=O)C2CCN(C(=O)c3sc4nc[nH]c(=O)c4c3C)CC2)cc1F	-1.0%	9.6%[46.1 µM]	15.3%	x	x	x
COc1ccc(-c2csc3ncnc(N4CCN(Cc5ccccc5)CC4)c23)cc1	-3.2%	11.0%	22.4µM*	0.8%	2.9%	0.9%
CCn1c(C)c(C)c2cc(C(=O)NCCc3ccco3)ccc21	u	x	32.0%	-6.7%	15.8µM*	x

Screening data from PubChem BioAssay.
